Out of some 5,500 compounds screened, about 2,000 (36%) were called active. Another 18% or so got no clear call; they are omitted. Cut-off read from the data, not from the text of the source: active = normalized growth mostly below about 0.91 (no sharp cut-off); inconclusive = no clear call, values can overlap the other calls; inactive = mostly above about 0.92. This is one part of the list.
Experiment: chemical genetic growth profiling, strain panel (AID 1159580);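 note: tested at 20 µM; growth read once vehicle control cultures reached saturation at 30 °C; 1 = growth at the plate median or of vehicle wells; lower values mean less growth of the strain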
Conditions: S. cerevisiae deletion strains, growth OD

Measured: normalized growth

N#Cc1nn(-c2c(Cl)cc(C(F)(F)F)cc2Cl)c(N)c1S(=O)C(F)(F)F (stereo not drawn)
active: locus YBR009C, strain hhf1, active compounds read low 0.895 | locus YDR137W, strain rgp1, active compounds read low 0.576 | locus YDR195W, strain ref2 1.15 [resistant] | locus YLR221C, strain rsa3, active compounds read low 0.89 | locus YLR262C, strain YPT6 (second series), active compounds read low 0.521 | locus YLR342W, strain FKS1, active compounds read low 0.889 | locus YML120C, strain ndi1, active compounds read low 0.909
inactive: locus YAL021C, strain ccr4, active compounds read low 0.995 | locus YAL026C, strain drs2, active compounds read low 0.947 | locus YAL030W, strain snc1, active compounds read low 0.986 | locus YBL061C, strain skt5, active compounds read low 0.99 | locus YBR023C, strain chs3, active compounds read low 1 | locus YBR171W, strain sec66, active compounds read low 0.961 | locus YBR231C, strain swc5, active compounds read low 1.01 | locus YBR279W, strain paf1, active compounds read low 1 | locus YCL011C, strain gbp2, active compounds read low 0.951 | locus YCL016C, strain dcc1, active compounds read low 1.04 | locus YCL069W, strain vba3, active compounds read low 0.998 | locus YCR088W, strain abp1, active compounds read low 0.993 | locus YDL005C, strain med2, active compounds read low 0.987 | locus YDL040C, strain nat1, active compounds read low 0.982 | locus YDR001C, strain nth1, active compounds read low 0.992 | locus YDR069C, strain doa4, active compounds read low 0.965 | locus YDR159W, strain sac3, active compounds read low 0.888 | locus YDR297W, strain sur2, active compounds read low 0.961 | locus YDR334W, strain swr1, active compounds read low 0.962 | locus YDR335W, strain msn5, active compounds read low 1.01 | locus YDR392W, strain spt3, active compounds read low 0.785 | locus YEL003W, strain gim4, active compounds read low 0.936 | locus YEL037C, strain rad23, active compounds read low 0.986 | locus YEL061C, strain CIN8 (second series), active compounds read low 0.973 | locus YER015W, strain faa2, active compounds read low 0.955 | locus YER016W, strain bim1, active compounds read low 1.01 | locus YER111C, strain swi4, active compounds read low 1.01 | locus YER155C, strain BEM2 (second series), active compounds read low 1.02 | locus YFR010W, strain ubp6, active compounds read low 0.939 | locus YGL167C, strain pmr1, active compounds read low 0.966 | locus YGL173C, strain kem1, active compounds read low 0.979 | locus YGL227W, strain vid30, active compounds read low 0.99 | locus YGL240W, strain doc1, active compounds read low 0.959 | locus YGL253W, strain hxk2, active compounds read low 0.929 | locus YHR013C, strain ard1, active compounds read low 1.01 | locus YHR027C, strain rpn1, active compounds read low 0.968 | locus YHR030C, strain SLT2, active compounds read low 1.01 | locus YHR079C, strain IRE1, active compounds read low 1.02 | locus YHR142W, strain chs7, active compounds read low 0.956 | locus YJL092W, strain hpr5, active compounds read low 0.992 | locus YJL095W, strain BCK1 (second series), active compounds read low 0.983 | locus YJL095W, strain BCK1, active compounds read low 0.991 | locus YJL115W, strain asf1, active compounds read low 0.99 | locus YJL129C, strain trk1, active compounds read low 1.01 | locus YJL154C, strain vps35, active compounds read low 0.978 | locus YJL164C, strain tpk1, active compounds read low 0.926 | locus YJL166W, strain qcr8, active compounds read low 0.94 | locus YJR066W, strain TOR1, active compounds read low 0.962 | locus YKL160W, strain elf1, active compounds read low 1.03 | locus YKR026C, strain gcn3, active compounds read low 0.98 | locus YKR091W, strain srl3, active compounds read low 0.989 | locus YLL001W, strain dnm1, active compounds read low 0.918 | locus YLL026W, active compounds read low 0.984 | locus YLL041C, strain sdh2, active compounds read low 0.996 | locus YLR027C, strain aat2, active compounds read low 0.955 | locus YLR113W, strain HOG1, active compounds read low 0.964 | locus YLR258W, strain gsy2, active compounds read low 1.01 | locus YLR320W, strain mms22, active compounds read low 0.907 | locus YLR357W, strain rsc2, active compounds read low 0.979 | locus YLR370C, strain arc18, active compounds read low 1.01 | locus YLR384C, strain iki3, active compounds read low 1.01 | locus YMR058W, strain fet3, active compounds read low 0.952 | locus YMR125W, strain sto1, active compounds read low 1.03 | locus YMR129W, active compounds read low 1.01 | locus YMR205C, strain PFK2, active compounds read low 0.981 | locus YMR231W, strain pep5, active compounds read low 0.998 | locus YNL071W, strain lat1, active compounds read low 0.978 | locus YNL183C, strain NPR1, active compounds read low 0.951 | locus YNL209W, strain ssb2, active compounds read low 0.995 | locus YNL248C, strain rpa49, active compounds read low 1.01 | locus YNL322C, strain KRE1 (second series), active compounds read low 1 | locus YNR049C, strain mso1, active compounds read low 1 | locus YOR001W, strain rrp6, active compounds read low 0.901 | locus YOR070C, strain gyp1, active compounds read low 1 | locus YOR080W, strain dia2, active compounds read low 0.991 | locus YOR083W, strain WHI5, active compounds read low 0.941 | locus YOR106W, strain vam3, active compounds read low 0.981 | locus YOR231W, strain MKK1, active compounds read low 1 | locus YOR265W, strain rbl2, active compounds read low 0.967 | locus YOR270C, strain vph1, active compounds read low 0.794 | locus YOR290C, strain snf2, active compounds read low 1.02 | locus YPL051W, strain arl3, active compounds read low 1.04 | locus YPL078C, strain atp4, active compounds read low 0.99 | locus YPL106C, strain sse1, active compounds read low 1.15 | locus YPL240C, strain hsp82, active compounds read low 0.996 | locus YPL256C, strain CLN2, active compounds read low 1.04

From PubChem BioAssay AID1159580 (chemical genetic matrix, 2015)
